Source: PubChem BioAssay (National Center for Advancing Translational Sciences (NCATS))
TCR activator: T cell receptor activation; primary human leukocytes, anti-CD3, IL-2 HTRF, 48 h; Potency, µM (titrated, usually from 9.22 µM), for inactives: at the top dose activation of IL-2 secretion, usual class: activators; 330,000 tested, under 10 active; AID 504894; further: % of control where 0% means no effect
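Primary human leukocytes were stimulated with a-CD3 beads plus compounds for 48 hr without co-stimulation; secreted IL-2 was quantified by HTRF using a-IL-2-K (europium cryptate) and a-IL-2-d2, excited at 320nm with acceptor emission read at 665nm.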
IL-2 act: activators of IL-2; IL-2 activation reporter assay, cell-based qHTS; stimulated with anti-CD3/CD4/CD28 beads; in transgenic mouse T cells; activation, % (series mostly up to about 46 µM); hit rate 0.065% among 360,000; AID 652025; in the data active means activation above about 50%; inconclusive means mostly about 30% to 49%; further: 0% is about no effect
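Readout is EGFP and DsRed signal by fluorescent plate cytometry after 18 h at 37 degrees C. Transgenic mouse T cells (750/well) received compound for 60 min before bead stimulation (anti-CD3, anti-CD4, anti-CD28); memory T cells served as non-tolerant control.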
p53 reactivation: restores transcriptional activity of mutant p53; H1299 p53-A138V BP100-luciferase reporter, luminescence, 24 h; Potency, µM (doses to about 92.2 µM), inactives show at the highest dose activity change, positive = activation, actives largely listed as activators; hit rate 0.063% among 320,000; AID 504706; further: potency means the concentration at half of the fitted maximal effect; % of control where 0% means no effect; nearly all actives have a fitted effect of over 45% in size
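H1299 (p53-null), stable ts p53-A138V + BP100-Luc; 1000 cells/well, Opti-MEM/10% FBS; cpd 4 pt, 1:5; 24 h, 37 deg C, 5% CO2; detection reagent 10 min RT; luminescence.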
uPA surface inh: blocks generation of uPA at the cell surface; Potency, µM (series often up to 38.3 µM), for the others: at the top dose activity change, negative = inhibition, usual class: inhibitors; cell surface uPA generation assay, qHTS; hit rate 0.31% among 330,000; active means well fitted inhibition curve with a large enough effect; inconclusive means small, poorly fitted or top-dose-only effect; inactive means no such curve, though single readings can be large or run the other way; tested in mouse RAW 264.7 cells; further: potency means the concentration at half of the fitted maximal effect; on the % scale 0 is the no-effect control and ±100 the full control effect; nearly all actives have a fitted effect of over 55% in size
BRCA1 expr act: increases BRCA1 expression. Potency, µM (doses to about 46.1 µM), without a hit: top-dose activation, hits mostly activators. MCF7-BRCA1-FFLuc reporter, luminescence, 48 h; response scale: scaled: vehicle 0%, 10 µM genistein 100%. hit rate 1.1% among 380,000. AID 624202; further: potency means the concentration at half of the fitted maximal effect; nearly all actives have a fitted effect of over 80% in size
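Compounds are tested at multiple concentrations on MCF7 BRCA1-luciferase reporter cells seeded at 2000 per well; after 48 h, a single luminescence end-point is taken and curves fitted to the normalized data.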
Active calls of the source: *; [ ] = dose if it differs, or a comment. Shown are actives, neighbours in structure and some others; about 1.4% of the full set was active somewhere. Unless noted, the call rests on the fitted dose curve; in most records, active means well fitted curve in the direction sought with a large enough effect; inconclusive means small, poorly fitted or top-dose-only effect, or another doubt; inactive means no such curve, though single readings can be large; an effect the other way counts as inactive or inconclusive.

`O=C(c1ccco1)N1CCN(c2ccc(N3CCCCC3)nn2)CC1` gave TCR activator -2.7%, IL-2 act -0.5, p53 reactivation inconclusive, uPA surface inh -5.4% and BRCA1 expr act 10µM*.
`O=C(c1ccc(Cl)s1)N1CCc2ccccc21` gave TCR activator 5.8%, IL-2 act -2.6, p53 reactivation inconclusive and BRCA1 expr act 11.2µM*.
Screening Cn1cc(S(=O)(=O)N2CCCCCC2)cc1C(=O)N1CCN(c2cccc(Cl)c2)CC1 returned BRCA1 expr act 0.0%.
Cc1ccc(N(CC(=O)Nc2cc(C)ccc2C)S(=O)(=O)c2c(C)noc2C)cc1 was read as BRCA1 expr act -28.5%.
FC(F)Oc1ccc(C2N=C(c3ccccc3)NO2)cc1 (centres undefined) was read as TCR activator 3.5%, IL-2 act -2.3, p53 reactivation inconclusive, uPA surface inh -0.6% and BRCA1 expr act 4.47µM*.
Screening Cc1ccc(C(=O)c2sc(Nc3ccccc3F)c(S(=O)(=O)c3ccccc3)c2N)c(C)c1 returned BRCA1 expr act -6.2%.
CCCn1ccc2c(OCC(=O)Nc3ccc(F)cc3F)cccc2c1=O was read as BRCA1 expr act -5.6%.
`CC(/C=N/NC(=O)c1ccncc1)=C\c1ccc(C(C)C)cc1` gave TCR activator -2.8%, IL-2 act 1.6, p53 reactivation 41.7% and BRCA1 expr act 8.91µM*.
`Cc1ccc(Cn2c(C(=O)Nc3ccc(Cl)cc3)cc3sccc32)cc1` gave BRCA1 expr act -11.9%.
Screening O=C(Nc1nnc(-c2ccc(F)cc2)s1)c1ccco1 returned TCR activator 3.9%, IL-2 act -0.3, p53 reactivation 18.8%, uPA surface inh -2.0% and BRCA1 expr act 2.82µM*.
For O=C(NCC1CC1)NC(=O)c1c(F)cccc1Cl the results were TCR activator 0.7%, IL-2 act 2.3, p53 reactivation 5.6%, uPA surface inh 4.6% and BRCA1 expr act 41.3%.
For COc1cc2nc(N3CCCN(C)CC3)nc(Nc3ccncc3)c2cc1OC the results were BRCA1 expr act -47.9%.
Screening O=C(Nc1nnc(C2CCCCC2)s1)c1ccc(Br)s1 returned TCR activator 4.4%, IL-2 act 2.0, p53 reactivation 10.5% and BRCA1 expr act 5.01µM*.
`Cc1occc1C(=O)N/N=C/c1ccc(Br)s1` gave TCR activator 2.3%, IL-2 act 0.4, p53 reactivation 3.7%, uPA surface inh 4.5% and BRCA1 expr act 8.91µM*.
For CSc1ccccc1OCc1cc(C(=O)N[C@H]2CCCCNC2=O)no1 the results were TCR activator -3.7%, IL-2 act -2.8, p53 reactivation 13.3%, uPA surface inh -2.8% and BRCA1 expr act 11.2µM*.
Screening CCN(CC)c1ccc(/C=C(/C#N)c2nc3ccccc3[nH]2)c(OC(C)C)c1 returned TCR activator -1.9%, IL-2 act 26.6, p53 reactivation 3.7%, uPA surface inh 10µM* and BRCA1 expr act 5.5%.
For CCc1ccc(CNC(=O)C2Cc3cc(S(=O)(=O)N4CCCCCC4)ccc3N2C(C)=O)cc1 (centres undefined) the results were BRCA1 expr act -4.0%.
For COc1ccc(N2CCN(C(=O)CN3C(=O)COc4ccc(S(=O)(=O)N5CCC(C)CC5)cc43)CC2)cc1 the results were BRCA1 expr act -5.5%.
For Cc1ccc(NC(=O)CCc2ccccc2)cc1C the results were IL-2 act 2.0 and BRCA1 expr act 12.6µM*.
`Cc1ccc(O)c(NC(=O)c2ccc3c(c2)C(=O)N(CC(C)C)C3=O)c1` gave TCR activator 2.8%, IL-2 act -3.5, p53 reactivation 14.2%, uPA surface inh -4.9% and BRCA1 expr act 7.94µM*.
For CSc1ccccc1-c1nc(-c2ccncc2)no1 the results were TCR activator -11.4%, IL-2 act -3.1, uPA surface inh -5.1% and BRCA1 expr act 3.16µM*.
O=C(N[C@H]1/C=C\[C@@H](O)CCCC1)OCc1ccccc1 was read as TCR activator 3.6%[46.1 µM], IL-2 act 0.2, p53 reactivation inconclusive, uPA surface inh inconclusive and BRCA1 expr act 4.47µM*.
`O=C(NC1=NCCS1)c1ccc(-c2ccc(Cl)cc2)o1` gave TCR activator -2.7%, IL-2 act -2.3, p53 reactivation inconclusive, uPA surface inh -6.4% and BRCA1 expr act 2.82µM*.
Screening CC(C)(C)c1cc(NC(=O)c2cccnc2)no1 returned TCR activator -8.2%, IL-2 act 0.3, p53 reactivation 13.6% and BRCA1 expr act 7.08µM*.
`Cc1cc(C)n(CC(O)COc2ccccc2C)n1` (centres undefined) gave TCR activator -0.4%, IL-2 act -3.5, p53 reactivation 8.0%, uPA surface inh 2.9% and BRCA1 expr act -3.6%.
`COc1ccc(-c2csc(N(C)C(=O)c3cccs3)n2)cc1` gave TCR activator -13.1%, IL-2 act 1.0, p53 reactivation 3.5%, uPA surface inh 3.6% and BRCA1 expr act 10µM*.
Screening Cc1ccc(NC(=O)Nc2ccc3c(c2)CCC3)cc1C returned TCR activator 0.4%, IL-2 act -1.2, p53 reactivation -3.8%, uPA surface inh -7.4% and BRCA1 expr act 33.4%.
`CCN(CC)/[N+]([O-])=N/OCOC(=O)c1ccccc1OC(C)=O` gave BRCA1 expr act 4.3%.
Cc1cccc(NC(=O)c2c(C)oc3ncn(CC(C)C)c(=O)c23)n1 was read as BRCA1 expr act -3.5%.
For CCCCn1c(=O)n(-c2cc(OC)ccc2OC)c(=O)c2c3c(sc21)CN(C(C)=O)CC3 the results were BRCA1 expr act -24.6%.
For O=C(NCc1ccccn1)c1cc(-c2ccc(-c3ccccc3)cc2)nc2ccccc12 the results were TCR activator 6.0%[46.1 µM], IL-2 act -0.4, p53 reactivation inconclusive, uPA surface inh 1.12µM* and BRCA1 expr act 49.2%.
Screening O=C(/C=C/c1ccc([N+](=O)[O-])s1)N1CCCC1 returned TCR activator -3.9%, IL-2 act -0.1, p53 reactivation -6.4%, uPA surface inh 11.2µM* and BRCA1 expr act -83.3%.
